# Data reported in PubChem BioAssay AID449762 (Southern Research Specialized Biocontainment Screening …, 2010).
# Values joined by “and” are separate entries in the source; they are usually repeats but may differ in a detail not shown here. Equal entries are not always repeated. In all, about 330,000 compounds went through this assay and about 1,900 (0.58%) were called active. Not shown: some 4% with an inconclusive outcome. Only a sample is shown. Entries with a potency or affinity are not part of this list. Unmarked numbers belong to inactive results. Rule as the data show it: inconclusive = inhibition above about 70% without an active follow-up result; inactive = below that.
# Test: M. tuberculosis growth inhibition, HTS (AID 449762);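 also: bacterial growth assessed after seven days of incubation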
# Settings: M. tuberculosis H37Rv growth inhibition, 7H9 media; at 25 µM; stronger effect = higher value
row,SMILES,inhibition
1,Nc1nc(N)c(N=Nc2ccc(Cl)cc2)c(=O)[nH]1,3.75%
2,Nc1n[nH]c(N)c1N=Nc1ccc(Cl)cc1,0.26%
3,COc1cccc(NC(=O)CSc2ccc3nnc(-c4cccnc4)n3n2)c1,6.73%
4,O=C(CN(Cc1ccc(F)cc1)C(=O)CNS(=O)(=O)c1ccc(Cl)cc1)NCC1CCCO1 (centres undefined),-7.08%
5,CCN1CCN(CC(=O)N2N=C(c3cccs3)CC2c2ccc(C)cc2)C(=O)C1=O (centres undefined),12.5%
6,CCC(=O)N1N=C(c2cccs2)CC1c1ccc(C)cc1 (centres undefined),-0.72%
7,COc1ccccc1NC(=O)CCc1nnc2ccc(N3CCC4(CC3)OCCO4)nn12,-1.86%
8,CN1C(=O)CSc2ccc(NC(=O)N3CCOCC3)cc21,8.66%
9,CCC(=O)Oc1c(S(=O)(=O)c2ccc(C)cc2)c(C)nn1C(C)(C)C,11.5%
10,COc1ccc(Cc2nnc(SCC(=O)Nc3ccccc3C)n(N)c2=O)cc1,-1.95%
11,CCOc1ccc(Cc2nnc(SCC(=O)Nc3ccc(OC)cc3)n(N)c2=O)cc1,0.84%
12,N#Cc1c(N)n[nH]c1CCCN,0.78%
13,Nc1c2ccccc2nc2ccccc12,-8.85% and 58.8%
14,O=C(O)c1cc(Cl)nc2ccccc12,2.9%
15,CCCCOc1ccc(OCCNC(=O)C2CCCN2C(=O)Nc2ccccc2)cc1 (centres undefined),8.66%
16,COc1cc(C(=S)N2CCOCC2)cc(OC)c1OC(=O)c1ccc(C)cc1,8.19%
17,CCCc1nc2ccccc2c(C(=O)O)c1CC,2.61%
18,COc1cc2c(cc1OC)C1(NCC2)C(=O)Nc2ccccc21 (centres undefined),4.39%
19,COc1cc2c(cc1OC)C1(Nc3c-2c(C)nn3-c2ccccc2)C(=O)Nc2ccccc21 (centres undefined),9.01%
20,COC(=O)c1sc(-c2ccccc2)cc1NC(=O)c1cc(OC)cc(OC)c1,6.45%

row,SMILES,inhibition
1,Cc1cccc(C)c1-n1c(C)nn(Cc2ccc([N+](=O)[O-])cc2)c1=O,-15.4%
2,C(=N\Nc1ccccn1)/c1ccc2c(c1)OCCO2,-4.47%
3,C(=N\Nc1nc2ccccc2[nH]1)/c1ccc2c(c1)OCCO2,12.1%
4,O=C(NN1C(=O)NC2(CCCCC2)C1=O)c1ccc(-c2ccc([N+](=O)[O-])cc2)o1,4.8%
5,CCOC(=O)C1CCCN(S(=O)(=O)c2cccc3cccnc23)C1 (centres undefined),-4.82%
6,O=C1N(CCCN2C(=O)C3(OCCO3)c3ccccc32)c2ccccc2C12OCCO2,-3.19%
7,O=C1N(CCCCN2C(=O)C3(OCCO3)c3ccccc32)c2ccccc2C12OCCO2,-3.23%
8,O=C1O[C@@H]([C@H](O)CO)C(O)=C1O,-0.84%
9,Cn1c(C(=O)NCc2ccc3c(c2)OCO3)cc2sccc21,9.66%
10,CN1OC(c2ccccc2)=C(CO)C1c1ccccc1 (centres undefined),-1.69%
11,COc1ccc(-c2c(-c3ccc(OC)c(C)c3O)n[nH]c2C)cc1,10.4%
12,O=C(NCc1ccc(Cl)cc1)c1ccc(CSc2nc3ccncc3[nH]2)cc1,5.93%
13,O=C(c1ccc(CSc2nc3ccncc3[nH]2)cc1)N1CCN(c2cccc(Cl)c2)CC1,60.3%
14,O=C(c1ccco1)N1CCCC(c2nc3c(nnn3Cc3cccc(Cl)c3)c(=O)[nH]2)C1 (centres undefined),-2.33%
15,CCOC(=O)c1ccc(Nc2ccc([N+](=O)[O-])cn2)cc1,-5.22%
16,C#CCCC(=O)c1ccccc1/C=[N+](\[O-])c1ccccc1,-2.08%
17,COc1cccc(-c2n[nH]c(=S)n2Cc2ccco2)c1,8.56%
18,COCc1c(C(=O)N/N=C(/C)c2cccs2)nnn1-c1nonc1N,-8.26%
19,CCOc1ccc(NC(=O)CCC(=O)Nc2cc(OC)c(NC(=O)c3ccco3)cc2OC)cc1,20.8%
20,CCN1C(=O)[C@H]2[C@@H](c3ccc(-c4ccccc4)cc3)N[C@@](C)(C(=O)OC)[C@H]2C1=O,1.42%

row,SMILES,inhibition
1,COc1cc(CCC(C)=O)ccc1OC(=O)c1c(F)cccc1Cl,3.02%
2,COc1cc(/C=C/c2cc[n+](C)cc2)ccc1OCC(=O)Nc1ccccc1,-0.02%
3,COc1ccc(NC(=O)COc2ccc(/C=C/c3cc[n+](C)cc3)cc2OC)cc1,-3.55%
4,CCCCCCc1nc(C(N)=O)c2[nH]c(=O)n(-c3ccc(OC)cc3OC)c2n1,7.81%
5,Cc1cc(C)c(CN2CCC(n3nccc3NC(=O)C3CCOC3)CC2)cc1C (centres undefined),-0.02%
6,OC1(c2cccc(C(F)(F)F)c2)CCN(Cc2nnnn2CCc2ccccc2)CC1,1.32%
7,Cc1ccc(N2Cc3ccccc3C2=N)cc1[N+](=O)[O-],2.11%
8,COc1cc(NS(=O)(=O)c2ccc(OC)c(C)c2C)c(OC)cc1Cl,-6.31%
9,O=C(CSc1cccc2cccnc12)Nc1cccc(S(=O)(=O)N2CCOCC2)c1,-4.53%
10,Cc1cccc(NC(=O)CSc2cccc3cccnc23)c1,-1.29%
11,COc1ccc(NC(=O)CN(C)C(=O)c2cc(C)on2)cc1,2.44%
12,Cc1cc(C(=O)CSc2n[nH]c(N)n2)c(C)n1-c1cccc(F)c1,-3.82%
13,O=C(OCC(=O)c1ccc[nH]1)C1=COCCO1,18.8%
14,O=C(CC(Nc1ccccc1Cl)C(=O)OCC(=O)c1cccs1)c1ccccc1 (centres undefined),2.88%
15,O=C(OCC(=O)c1cccs1)c1ccccc1,-1.72%
16,O=C(CCC(=O)c1cccs1)OCC(=O)c1ccccc1,2.32%
17,COC(=O)c1ccc(-n2c(C)cc(C(=O)COC(=O)C3=COCCO3)c2C)cc1,48.5%
18,Cc1c(Cl)cccc1NC(CC(=O)c1ccccc1)C(=O)OCC(=O)c1cccs1 (centres undefined),-5.49%
19,O=C(COC(=O)c1cccs1)c1ccc2c(c1)OCCO2,-22.5%
